“And” between values parts separate entries of the source, which are not always exact repeats. Identical values can stand only once. Records with an inconclusive call do not appear. Entries that show only a call come without a potency. Some structures have more than one record in an assay (separate samples or runs), and their calls can disagree. The source made the active and inactive calls. Unless noted, calls come from the whole dose curve; as a rule, active = well fitted curve in the direction sought with a large enough effect in the repeat runs; inconclusive = weak or mixed curves; inactive = no such curve, though single readings can be large; an effect the other way counts as inactive or inconclusive.
Columns and labels:
[1] = A CellTox Green Cytotoxicity Assay to monitor cytotoxicity in HEK293 cells - 32 hour (AID 1224881); note: nearly all actives have a fitted effect of over 40% in size; note: potency is the fitted concentration of half-maximal effect
Summary of the method: (§1)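 Nonlytic real-time cytotoxicity: HEK293 + CellTox Green reagent plated, 5 h preincubation, pintool compound addition (23 nL in DMSO), 37 C for 40 h, fluorescence measured at successive time points.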

[2] = A CellTox Green Cytotoxicity Assay to monitor cytotoxicity in HepG2 cells - 0 hour (AID 1224882); note: nearly all actives have a fitted effect of over 35% in size
Summary of the method: (§2)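 Read-out is fluorescence of a cyanine dye excluded from live cells that stains DNA of dead HepG2 cells, with signal proportional to cytotoxicity. Plates were read at 0, 8, 16, 24, 32 and 40 h after compound addition.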

[3] = A CellTox Green Cytotoxicity Assay to monitor cytotoxicity in HepG2 cells - 32 hour (AID 1224883); note: nearly all actives have a fitted effect of over 50% in size; note: potency is the fitted concentration of half-maximal effect
Summary of the method: as §2

[4] = A CellTox Green Cytotoxicity Assay to monitor cytotoxicity in HEK293 cells - 8 hour (AID 1224884); note: nearly all actives have a fitted effect of over 35% in size; note: potency is the fitted concentration of half-maximal effect
Summary of the method: as §1

[5] = qHTS RealTime-Glo MT Cell Viability Assay in HepG2 cells - 16 hour (AID 1224885); note: nearly all actives have a fitted effect of over 50% in size; note: potency is the fitted concentration of half-maximal effect
Summary of the method: (§3)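 Compound treatment began 5 h after plating HepG2 cells (600/well) with NanoLuc luciferase and prosubstrate. Plates stayed at 37 C for 40 h; luminescence was captured at six time points, 0 h through 40 h.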

[6] = qHTS RealTime-Glo MT Cell Viability Assay in HEK293 cells - 24 hour (AID 1224886); note: nearly all actives have a fitted effect of over 50% in size; note: potency is the fitted concentration of half-maximal effect
Summary of the method: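 Quantitative high-throughput screen of the Tox21 10K library in HEK293: cells and RealTime-Glo reagents plated together, compound added at 5 h, luminescence monitored through 40 h at 37 C.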

[7] = qHTS RealTime-Glo MT Cell Viability Assay in HEK293 cells - 8 hour (AID 1224887); note: nearly all actives have a fitted effect of over 50% in size; note: potency is the fitted concentration of half-maximal effect
Summary of the method: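 Cells were seeded together with NanoLuc luciferase and a prosubstrate that viable cells reduce to a luciferase substrate. After a 5 h incubation at 37 C/5% CO2, compounds were added and luminescence was measured repeatedly during 40 h of treatment.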

[8] = A CellTox Green Cytotoxicity Assay to monitor cytotoxicity in HEK293 cells - 16 hour (AID 1224888); note: nearly all actives have a fitted effect of over 35% in size
Summary of the method: as §1

[9] = qHTS RealTime-Glo MT Cell Viability Assay in HepG2 cells - 0 hour (AID 1224889); note: nearly all actives have a fitted effect of over 50% in size; note: potency is the fitted concentration of half-maximal effect
Summary of the method: as §3

[10] = A CellTox Green Cytotoxicity Assay to monitor cytotoxicity in HepG2 cells - 8 hour (AID 1224890); note: nearly all actives have a fitted effect of over 45% in size; note: potency is the fitted concentration of half-maximal effect
Summary of the method: as §2

[11] = qHTS assay to identify small molecule antagonists of the estrogen receptor alpha (ER-alpha) signaling pathway using the BG1 cell line in the presence of 0.1 nM 17-beta-estradiol - cell viability counter screen (AID 1259241); note: nearly all actives have a fitted effect of over 40% in size
Summary of the method: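 Cells were plated and left 24 hr, compounds in DMSO were pinned in, 17beta-estradiol was added to 0.1 nM final, and after 22 hr CellTiter-Fluor reagent was added for 30 min before fluorescence was read.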

[12] = qHTS assay to identify small molecule antagonists of the androgen receptor (AR) signaling pathway using the MDA cell line in the presence of 0.5 nM R1881 - cell viability counter screen (AID 1259242); note: nearly all actives have a fitted effect of over 45% in size; note: potency is the fitted concentration of half-maximal effect
Summary of the method: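 Counter screen for cytotoxicity run in the same wells as the AR antagonist reporter screen: MDA-kb2 cells were treated 16 hr with test compounds and 0.5 nM R1881, then live-cell protease activity was measured by fluorescence.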

[13] = qHTS assay to identify small molecule HDAC inhibitors (AID 1259364); note: nearly all actives have a fitted effect of over 45% in size; note: potency is the fitted concentration of half-maximal effect
Summary of the method: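 Luminescence from a cell-permeant luminogenic class I/II HDAC substrate reports endogenous deacetylase activity in intact HCT-116 cells treated with compounds for 2 h.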

[14] = qHTS assay to identify small molecule HDAC inhibitors - cell viability counter screen (AID 1259365); note: nearly all actives have a fitted effect of over 50% in size; note: potency is the fitted concentration of half-maximal effect
Summary of the method: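 Counter screen in wild-type HCT-116 cells: compounds dissolved in DMSO are pin-transferred onto overnight-plated cells and left 2hr at 37C. ATP-based CellTiter-Glo luminescence then measures viable cells.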

[15] = qHTS assay to identify small molecule agonists of the sonic hedgehog signaling (Shh) pathway - cell viability counter screen (AID 1259366); note: nearly all actives have a fitted effect of over 50% in size; note: potency is the fitted concentration of half-maximal effect
Summary of the method: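 Cells are plated at 2,000 per well and left 4hr at 37C, 5% CO2 before compound addition. After 23hr of treatment, CellTiter-Fluor reagent is added for 1hr at 37C and fluorescence is measured.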

[16] = qHTS assay to identify small molecule antagonists of the sonic hedgehog signaling (Shh) pathway - cell viability counter screen (AID 1259367); note: nearly all actives have a fitted effect of over 55% in size; note: potency is the fitted concentration of half-maximal effect
Summary of the method: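 After a 4 hr settling period, 3T3 Gli1-Luc cells were treated with DMSO-dissolved chemicals and conditioned medium, kept 24 hr at 37C in 5% CO2, and assayed for viability by CellTiter-Fluor fluorescence following 1 hr reagent incubation.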

[17] = qHTS assay to identify small molecule agonists of the sonic hedgehog signaling (Shh) pathway (AID 1259368; calls by dose curve;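 note: NIH/3T3-derived 3T3Gli1-Luc cells carrying a stable Gli1-driven firefly luciferase reporter; series mostly up to about 92 µM; nearly all actives have a fitted effect of over 15% in size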)
Summary of the method: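 3T3Gli1-Luc (NIH/3T3 clone, stable Gli1-Luc); 4 hr pre-incubation, then cpd in DMSO 24 hr, 37 C/5% CO2; luciferase reagent 30 min RT; luminescence.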

[18] = biological target: Androgen receptor (Homo sapiens) (UniProt P10275); assay: qHTS assay to identify small molecule antagonists of the androgen receptor (AR) signaling pathway using the MDA cell line in the presence of 0.5 nM R1881 (AID 1259243); note: nearly all actives have a fitted effect of over 50% in size
Summary of the method: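 Luciferase luminescence is the read-out: compounds are tested for suppressing 0.5 nM R1881-driven MMTV reporter activity in MDA-kb2 cells after 16 hr at 37C.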

[19] = biological target: Estrogen receptor (Homo sapiens) (UniProt P03372); assay: qHTS assay to identify small molecule antagonists of the estrogen receptor alpha (ER-alpha) signaling pathway using the BG1 cell line in the presence of 0.1 nM 17-beta-estradiol (AID 1259244); note: nearly all actives have a fitted effect of over 50% in size; note: potency is the fitted concentration of half-maximal effect
Summary of the method: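 Cells: VM7Luc4E2, endogenous ER-alpha, 4x ERE-luc stable. Pre-culture 5 d, phenol red-free, charcoal-stripped FBS. Plated 24 h, compound + E2 0.1 nM final, 22 h 37C/5% CO2. Readout ONE-Glo luminescence.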

[20] = qHTS assay to identify small molecule phospholipidosis (PLD) inducers (AID 1259344; active = well fitted curve in the direction sought with a large enough effect; an effect the other way counts as inactive or inconclusive)
Summary of the method: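 HepG2 cells grown on collagen I take up LipidTOX Red while exposed to compound for 24 h; after fixation they are imaged at 20x and pit metrics are extracted.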

Chain of Estrogen receptor (Homo sapiens) (P03372 whole entry, looked up): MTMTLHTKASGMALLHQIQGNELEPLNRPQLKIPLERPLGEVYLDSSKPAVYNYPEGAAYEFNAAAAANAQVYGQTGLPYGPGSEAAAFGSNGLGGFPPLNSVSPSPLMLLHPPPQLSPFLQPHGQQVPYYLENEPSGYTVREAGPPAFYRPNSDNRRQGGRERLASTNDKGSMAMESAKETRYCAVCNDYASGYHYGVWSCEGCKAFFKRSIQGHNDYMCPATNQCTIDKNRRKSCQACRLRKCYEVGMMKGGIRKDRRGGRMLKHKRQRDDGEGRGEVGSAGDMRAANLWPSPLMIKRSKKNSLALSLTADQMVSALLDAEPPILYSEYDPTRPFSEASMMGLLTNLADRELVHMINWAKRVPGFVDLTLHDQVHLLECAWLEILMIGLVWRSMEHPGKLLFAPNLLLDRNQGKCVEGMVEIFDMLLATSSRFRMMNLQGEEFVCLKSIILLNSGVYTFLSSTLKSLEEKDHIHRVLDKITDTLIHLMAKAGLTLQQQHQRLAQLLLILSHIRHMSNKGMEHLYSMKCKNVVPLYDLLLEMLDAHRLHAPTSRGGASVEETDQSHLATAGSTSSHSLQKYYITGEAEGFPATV
Chain of Androgen receptor (Homo sapiens) (P10275 whole entry, looked up): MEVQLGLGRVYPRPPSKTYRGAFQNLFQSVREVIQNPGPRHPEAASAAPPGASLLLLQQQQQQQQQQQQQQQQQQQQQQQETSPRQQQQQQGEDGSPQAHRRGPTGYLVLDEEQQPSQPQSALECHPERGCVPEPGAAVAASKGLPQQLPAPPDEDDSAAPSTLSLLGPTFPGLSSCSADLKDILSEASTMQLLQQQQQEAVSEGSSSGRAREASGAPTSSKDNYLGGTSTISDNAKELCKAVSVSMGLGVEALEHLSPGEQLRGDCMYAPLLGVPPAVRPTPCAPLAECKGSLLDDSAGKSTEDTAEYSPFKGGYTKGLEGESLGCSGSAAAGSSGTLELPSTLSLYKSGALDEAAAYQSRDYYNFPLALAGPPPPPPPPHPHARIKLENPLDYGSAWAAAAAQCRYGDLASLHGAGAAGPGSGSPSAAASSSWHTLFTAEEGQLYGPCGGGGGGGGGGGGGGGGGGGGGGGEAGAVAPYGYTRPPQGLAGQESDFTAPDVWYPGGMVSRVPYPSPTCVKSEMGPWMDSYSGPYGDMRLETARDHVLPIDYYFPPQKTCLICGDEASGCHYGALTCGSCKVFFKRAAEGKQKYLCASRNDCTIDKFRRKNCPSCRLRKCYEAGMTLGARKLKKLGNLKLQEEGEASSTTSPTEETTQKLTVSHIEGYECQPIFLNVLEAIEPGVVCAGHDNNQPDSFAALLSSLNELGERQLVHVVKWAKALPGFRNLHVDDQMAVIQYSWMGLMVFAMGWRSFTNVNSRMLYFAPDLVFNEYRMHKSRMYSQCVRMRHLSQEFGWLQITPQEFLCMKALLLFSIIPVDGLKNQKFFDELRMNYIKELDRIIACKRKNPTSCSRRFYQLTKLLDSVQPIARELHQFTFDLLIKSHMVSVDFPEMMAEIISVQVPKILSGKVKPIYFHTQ

SMILES	Potency [1]	Potency [2]	Potency [3]	Potency [4]	Potency [5]	Potency [6]	Potency [7]	Potency [8]	Potency [9]	Potency [10]	Potency [11]	Potency [12]	Potency [13]	Potency [14]	Potency [15]	Potency [16]	outcome [17]	Potency [18]	Potency [19]	outcome [20]
O=C(O)COc1ccc(Cl)cc1Cl	inactive	inactive	inactive	inactive	inactive	inactive	inactive	inactive	inactive	inactive	inactive	inactive	inactive	inactive	inactive	inactive	inactive	–	–	–
Cc1cc(Cl)ccc1OCC(=O)O	–	inactive	inactive	inactive	inactive	inactive	inactive	inactive	inactive	inactive	inactive	inactive	inactive	inactive	inactive	inactive	inactive	inactive	inactive	–
O=c1[nH]c(=O)n(Cl)c(=O)n1Cl	inactive	inactive	inactive	inactive	inactive	inactive	inactive	inactive	inactive	inactive	inactive	inactive	inactive	inactive	inactive	inactive	inactive	–	–	inactive
CC(=O)O	inactive	inactive	inactive	inactive	inactive	inactive	inactive	inactive	inactive	inactive	inactive	inactive	inactive	inactive	inactive	inactive	inactive	–	–	–
Cc1cc(-c2ccc(N)c(C)c2)ccc1N	inactive	inactive	inactive and 43.6 µM (active)	inactive	inactive	inactive	inactive	inactive	inactive	inactive	inactive	inactive	48.4 µM (active)	inactive	inactive	inactive	inactive	–	34.4 µM (active)	–
CCCCCCCCCCCCCCCCn1cc[n+](C)c1	inactive and 19.7 µM (active) and 24.6 µM (active)	inactive	–	inactive and 49.4 µM (active)	inactive and 49.4 µM (active) and 49.1 µM (active)	–	inactive and 55.4 µM (active) and 55.1 µM (active)	–	inactive	inactive and 55.4 µM (active) and 55.1 µM (active)	–	inactive and 34.7 µM (active) and 48.7 µM (active)	inactive	inactive	–	–	inactive	–	–	–
CCCCCC[n+]1ccccc1	inactive	inactive	inactive	inactive	inactive	inactive	inactive	inactive	inactive	inactive	inactive	inactive	inactive	inactive	inactive	inactive	inactive	–	–	–
CC[n+]1ccccc1	inactive	inactive	inactive	inactive	inactive	inactive	inactive	inactive	inactive	inactive	inactive	inactive and 30.4 µM (active)	inactive	inactive	inactive	inactive	inactive	–	–	–
CCNc1nc(Cl)nc(NCC)n1	inactive	inactive	inactive	inactive	inactive	inactive	inactive	inactive	inactive	inactive	inactive	inactive	inactive	inactive	inactive	inactive	inactive	–	inactive	inactive
CCCCCCCCCCCCCC[P+](CCCCCC)(CCCCCC)CCCCCC	12.4 µM (active) and 19.7 µM (active)	inactive	12.4 µM (active) and 17.5 µM (active)	19.6 µM (active) and 22.1 µM (active) and inactive	13.9 µM (active) and 19.7 µM (active) and inactive	5.52 µM (active) and 6.22 µM (active) and 3.46 µM (active)	12.4 µM (active) and 17.5 µM (active)	–	inactive	19.6 µM (active) and 22.1 µM (active) and inactive	–	9.73 µM (active) and 13.8 µM (active)	inactive	34.5 µM (active) and 69.1 µM (active) and inactive	13.7 µM (active) and 21.9 µM (active) and inactive	15.4 µM (active) and 54.9 µM (active) and inactive	inactive	–	2.74 µM (active) and 3.09 µM (active) and 3.43 µM (active)	–
CCC[N+]1(C)CCCCC1	inactive	inactive	inactive	inactive	inactive	inactive	inactive	inactive	inactive	inactive	inactive	inactive	inactive	inactive	inactive	inactive	inactive	–	–	–
COP(=O)(OC)C(O)C(Cl)(Cl)Cl (stereo not drawn)	inactive	inactive	inactive	inactive	inactive	inactive	inactive	inactive	inactive	inactive	inactive	inactive	inactive	inactive	inactive	inactive	inactive	–	–	inactive
OCCOc1ccccc1	inactive	inactive	inactive	inactive	inactive	inactive	inactive	inactive	inactive	inactive	inactive	inactive	inactive	inactive	inactive	inactive	inactive	–	inactive	inactive
CCCC[n+]1ccc(C)cc1	inactive and 21.8 µM (active)	inactive	inactive and 48.7 µM (active)	inactive and 21.8 µM (active)	inactive	43.4 µM (active) and inactive	30.7 µM (active) and inactive	–	inactive	inactive	inactive	inactive	inactive	inactive and 60.8 µM (active)	inactive and 60.8 µM (active)	inactive and 60.8 µM (active)	inactive	–	–	–
Nc1ccc(Cl)cc1	–	inactive	inactive	inactive	inactive	inactive	inactive	inactive	inactive	inactive	inactive	inactive	inactive and 27.8 µM (active)	inactive	inactive	inactive	inactive	–	inactive	–
CCn1cc[n+](C)c1C	inactive	inactive	inactive	inactive	inactive	inactive	inactive	inactive	inactive	inactive	inactive	inactive	inactive	inactive	inactive	inactive	inactive	–	–	–
Oc1cccc2cccnc12	17.5 µM (active) and 6.16 µM (active) and inactive	inactive	–	inactive	inactive and 3.89 µM (active)	5.49 µM (active) and inactive	inactive	inactive	inactive	inactive	–	inactive	inactive	inactive	–	–	inactive	–	–	inactive
O=C(O)C(Cl)Cl	–	inactive	inactive	inactive	inactive	inactive	inactive	inactive	inactive	inactive	inactive	inactive	inactive	inactive	inactive	inactive	inactive	–	inactive	inactive
COP(=O)(OC)OC=C(Cl)Cl	–	inactive	inactive	inactive	inactive	inactive	inactive	inactive	inactive	inactive	inactive	inactive	inactive	inactive	inactive	inactive	inactive	–	inactive	inactive
CC[N+]1(C)CCCC1	inactive	inactive	inactive	inactive	inactive	inactive and 24.6 µM (active)	inactive	inactive	inactive	inactive	inactive	inactive	inactive	inactive	inactive	inactive	inactive	–	–	–
C[C@]12CCC(=O)C=C1CC[C@@H]1[C@@H]2CC[C@]2(C)C(=O)CC[C@@H]12	–	inactive	inactive	inactive	inactive	27.1 µM (active) and inactive	inactive	inactive	34.1 µM (active) and 21.9 µM (active) and inactive	inactive	inactive	inactive	inactive	inactive	inactive	60.1 µM (active) and inactive	inactive	–	inactive	–
CCCn1cc[n+](C)c1	inactive	inactive	inactive	inactive	inactive	inactive	inactive	inactive	inactive	inactive	inactive	inactive	inactive	inactive	inactive	inactive	inactive	–	–	–
Nc1ccc(-c2ccc(N)cc2)cc1	–	inactive	inactive	inactive	inactive	inactive	inactive	inactive	inactive	inactive	inactive	inactive	inactive	inactive	inactive	inactive	inactive	–	inactive	–
CC(Cl)(Cl)C(=O)O	–	inactive	inactive	inactive	inactive	inactive	inactive	inactive	inactive	inactive	inactive	inactive	inactive	inactive	inactive	inactive	inactive	–	inactive	–
O=C(O)C(Cl)(Cl)Cl	inactive	inactive	inactive	inactive	inactive	inactive	inactive	inactive	inactive	inactive	inactive	inactive	inactive	inactive	inactive	inactive	inactive	–	–	inactive
O=P1(N(CCCl)CCCl)NCCCO1 (stereo not drawn)	–	inactive	inactive	inactive	inactive	inactive	inactive	inactive	inactive	inactive	inactive	inactive	inactive	inactive	inactive	inactive	inactive	–	inactive	inactive
